An excerpt weighted towards active compounds, which were near 4.3% of everything screened.
DRD3 antagonist: qHTS of D3 Dopamine Receptor Antagonist: qHTS. 2.5% of 360,000 active. D(3) dopamine receptor (Homo sapiens), P35462. D3R cells, DiscoveRx beta-arrestin luminescence, antagonist mode; hits give low values. AID 652054, 2013. max response, negative = inhibition, %; in the data active = max response below about -50%; inconclusive = no clear call, values can overlap the other calls; note: % is set by controls: 0 for no effect and ±100 for the full control effect
Target sequence (P35462 whole entry, looked up): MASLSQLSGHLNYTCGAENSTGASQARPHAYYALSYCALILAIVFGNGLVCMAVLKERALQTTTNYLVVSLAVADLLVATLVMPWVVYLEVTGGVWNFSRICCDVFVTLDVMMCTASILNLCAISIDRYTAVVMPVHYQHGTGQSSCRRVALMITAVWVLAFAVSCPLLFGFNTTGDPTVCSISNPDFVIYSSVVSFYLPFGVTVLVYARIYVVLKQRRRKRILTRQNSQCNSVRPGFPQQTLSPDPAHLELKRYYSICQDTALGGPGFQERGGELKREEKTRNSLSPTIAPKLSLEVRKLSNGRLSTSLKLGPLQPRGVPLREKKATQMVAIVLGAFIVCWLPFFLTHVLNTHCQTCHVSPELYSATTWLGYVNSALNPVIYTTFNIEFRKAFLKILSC
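Cells expressing the human receptor were seeded at 1500 cells/well, incubated overnight at 37 degrees C in 5% CO2, then exposed to library compounds with dopamine controls for 90 minutes at 37 degrees C before luminescent detection.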
GLP-1R inv ag: qHTS of GLP-1 Receptor Inverse Agonists (Inhibition Mode). Glucagon-like peptide 1 receptor (Homo sapiens), P43220. AID 624417, 2012. HEK293 GLP-1R CRE-luciferase, luminescence, 24 h; GLP-1R form is constitutively active. 1.6% of 410,000 active. Potency, µM (highest dose often 38.3 µM), without a hit: top-dose activity change, negative = inhibition, usual class: inhibitors; note: potency is the fitted concentration of half-maximal effect; % is set by controls: 0 for no effect and ±100 for the full control effect; nearly all actives have a fitted effect of over 55% in size
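Constitutively active GLP-1R drives a cAMP-responsive luciferase in stably transfected HEK293 cells; test compounds are added after overnight (12 h) attachment and left 24 hr, and signal loss in luminescence marks inhibition.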
D3 ag: qHTS of D3 Dopamine Receptor Agonist: qHTS; 0.58% of 410,000 active; D3R DiscoveRx beta-arrestin cells, luminescence, 90 min; AID 652048, 2013; D(3) dopamine receptor (Homo sapiens), P35462; max activation, %; in the data active = max activation above about 30%; note: 0% is about no effect
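Agonist-mode cell screen: cells plated at 1500/well and incubated overnight at 37 °C, then exposed to library compounds for 90 min at 37 °C. Detection reagent was added for 30–60 min at room temperature, and luminescence was read.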
GLP1R ag: qHTS of GLP-1 Receptor Agonists | Glucagon-like peptide 1 receptor (Homo sapiens), P43220 | HEK293 GLP-1R CRE-luciferase, luminescence, 4-6 h; cells express a hypersensitive GLP-1R form | Potency, µM (series often up to 45.6 µM), inactives show top-dose activation, actives largely listed as activators | 0.007% of 380,000 active; note: potency is the fitted concentration of half-maximal effect; % of control where 0% means no effect
Starred values were filed as active, the others as inactive; ? = inconclusive; . = no result given; ! = not confirmed by another sample; [ ] = dose if it differs, or a comment. Unless noted, calls come from the whole dose curve; as a rule, active = well fitted curve in the direction sought with a large enough effect; inconclusive = small, poorly fitted or top-dose-only effect, or another doubt; inactive = no such curve, though single readings can be large; an effect the other way counts as inactive or inconclusive.

SMILES	DRD3 antagonist	GLP-1R inv ag	D3 ag	GLP1R ag
COc1cc(/C=C2\CC/C(=C\c3cc(OC)c(OC)c(OC)c3)C2=O)cc(OC)c1OC	-4.3	-8.3%	-7.9	10.3%
c1ccc(OCCCc2nc(-c3ccncc3)no2)cc1	-52.2*	-1.4%	2.4	9.6%
CCCCc1ccc(NC(=O)N2CCNC(=O)C2CC(=O)Nc2ccsc2C(=O)OC)cc1 (configuration not stated)	6.5	?	4.5	11.5%
C=CCC1Cc2c(cccc2[N+](=O)[O-])C(CC=C)N1 (configuration not stated)	7.8	4.1%[0.307 µM]	41.4*	-6.6%
Nc1ccn(C2CO[C@H](CO)O2)c(=O)n1 (some centres not stated)	.	.	2.6	6.1%
Brc1cccc(OCCCN2CCCCCC2)c1	-73.6*	?	-17.4	-2.8%
Cc1ccc(Nc2nccc(N(C)c3ccc4c(C)n(C)nc4c3)n2)cc1S(N)(=O)=O	.	.	14.0	-4.5%
O=C(CNC(c1ccccc1)c1ccccc1)NCc1ccccc1Cl	2.9	10µM*	1.8	12.5%
COc1ccc(NS(=O)(=O)c2ccc(N/N=C(\C)c3ccncc3)c([N+](=O)[O-])c2)cc1	-64.8*	0.0%	-12.5	-3.5%
CCOC(=O)N1CCc2c(sc(NCc3sccc3C)c2C(=O)Nc2ccccc2OCC)C1	.	-18.2%	4.4	.
Cc1ccc(C(=O)Nc2ccc3oc(-c4ccccc4C)nc3c2)cc1	.	-11.2%	0.9	.
CCCCN1CC(c2nc3ccccc3n2CCCCOc2ccc(C)c(C)c2)CC1=O (configuration not stated)	.	?	-10.1	.
COc1ccc(-n2c(-c3ccco3)nc3c(cnn3-c3ccc(C)cc3)c2=O)cc1	12.9	2.5%	4.6	10.5%
CCc1ccc(S(=O)(=O)/N=C2\C=C(Nc3cccc(C(=O)O)c3)C(=O)c3ccccc32)cc1	-93.3*	-1.0%	-36.7	-8.8%
O=C(NCCC1=CCCCC1)C1COc2ccccc2O1 (configuration not stated)	18.1	8.91µM*	3.5	0.3%
Brc1ccccc1OCCCCCN1CCOCC1	?	-32.0%	-12.8	1.9%
O=S(=O)(O)OCC1OC(COS(=O)(=O)O)(C2(OS(=O)(=O)O)OC(CO)C(OS(=O)(=O)O)C(OS(=O)(=O)O)C2OS(=O)(=O)O)C(OS(=O)(=O)O)C1OS(=O)(=O)O (configuration not stated)	.	.	.	14.8%
CC(=O)C1=C(O)C(=O)N(c2cc(C(C)(C)C)on2)C1c1ccc(C(C)C)cc1 (configuration not stated)	7.9	-9.2%	-3.1	-8.0%
CC(C)OCCCN(Cc1ccco1)C(=O)c1cc2c(s1)-c1ccccc1OC2	.	?	6.4	-5.5%
CCc1ccc(NC(=O)N(CCCN2CCOCC2)C(C)c2cc3cccc(OC)c3o2)cc1 (configuration not stated)	-53.1*	?	-13.5	4.8%
CCN1CCN(C(=O)c2cnn3c(C(F)F)cc(-c4ccc(C)cc4)nc23)CC1	-56.1*	?	4.1	8.9%
OCCNc1nc(Nc2ccccc2)nc(Nc2ccccc2)n1	-19.0	?	4.7	20.1%
CCOc1ccc(NC(=O)CNC(=O)c2nn(-c3ccc(OC)c(OC)c3)c(=O)c3ccccc23)cc1	85.8	53.4%	37.4*	7.8%
O=C(NCc1cccnc1)/C(=C\c1ccc(-c2cccc(Cl)c2)o1)S(=O)(=O)c1ccccc1	-50.3*	2µM*	-31.7	-24.1%
COc1cccc(C(=O)N2CCN(CCc3ccncc3)CC2)c1	.	?	-6.3	.
SMILES	DRD3 antagonist	GLP-1R inv ag	D3 ag	GLP1R ag
COc1ccccc1N1CCN(CCCCN2C(=O)c3ccccc3C2=O)CC1	-107.3*	-15.9%	-6.8	3.4%
CN(CC(=O)NC(=O)NCc1ccccc1)Cc1cccc(Cl)c1Cl	0.0	10µM*	-11.7	0.0%
O=Cc1cn(CC(=O)N2CCCc3ccccc32)c2ccccc12	-56.5*	?	-5.9	-1.8%
Cc1cc(C)c2c(-n3cccc3)c(C(=O)NCCCN3CCCCC3C)sc2n1 (configuration not stated)	.	?	-37.7	.
Cc1ccc(NC(=O)CCCc2nc3ccccc3s2)c(O)c1	0.0	?	9.7	11.3%
COc1ccc(S(=O)(=O)NCC(=O)Nc2ccc3c(c2)OCCO3)cc1OC	-50.2*	2.8%	-3.0	5.2%
Cc1ccc(C(=O)N2c3ccccc3N(Cc3ccccc3)C(=O)C2(C)C)cc1	-23.1	11.2µM*	-19.4	-0.4%
Cc1ccc(C)c2c1CCC(=Cc1ccccc1[N+](=O)[O-])C2=O	1.8	?	2.0	7.4%
Oc1ccccc1/C=N/Nc1ccnc(SCc2ccccc2)n1	-69.4*	?	-17.5	-14.2%
Cc1nn(-c2ccc(C(=O)NCC(c3ccco3)N3CCCC3)cc2)c(C)c1Cl (configuration not stated)	-7.1	?	57.5*	-3.2%
Fc1ccc(C(c2ccc(F)cc2)N2CCN(CC=Cc3ccccc3)CC2)cc1	.	.	.	-5.2%
CCOC(=O)c1c(C)[nH]c(C)c1S(=O)(=O)N(C)CC(=O)Nc1ccc(CC)cc1	.	-5.3%	-11.4	.
OC(COc1ccc(Br)cc1)CN1CCN(c2ccccc2)CC1 (configuration not stated)	-51.5*	?	15.5	-3.9%
CCc1ccccc1NC(=O)CNC(=O)CNC(=O)c1cccs1	22.0	-19.1%	-3.1	-0.2%
COCCn1c(SCC(=O)Nc2ccc(Br)cc2)nc2c([nH]c3ccccc32)c1=O	.	-3.0%	4.6	-6.9%
CCOC(=O)C1CCN(CCC(=O)Nc2ccc(C)cc2)CC1	-1.3	?	-16.5	-4.1%
CCOC(=O)c1c(CN(C)C)oc2cc(CN(C)C)c(O)c(CSc3ccccc3)c12	-58.9*	?	-21.2	20.1%
O=C(C1CCN(S(=O)(=O)c2cccc3nsnc23)CC1)N1CCn2c1nc1ccccc12	-101.1*	26.1%	-22.3	4.9%
CC(=O)c1ccc(N2CCN(CC(O)COC(c3ccccc3)c3ccccc3C)CC2)cc1 (configuration not stated)	-23.7	?	-9.4	2.6%
Cn1c(=O)[nH]c(=O)c2c1nc(Br)n2CCOc1ccccc1	-53.5*	24.4%	3.8	31.6%
CC1=NN(C(=O)COc2ccc(C)c(C)c2)C(O)(c2ccc(Cl)cc2)C1 (configuration not stated)	-16.6	12.6µM*	-0.2	7.0%
O=C(Nc1ccc(F)c(Cl)c1)C1Cc2ccccc2CN1S(=O)(=O)c1ccc(F)cc1 (configuration not stated)	.	10µM*	-9.9	.
CC1(C)[C@H]2CC[C@]1(C)[C@H](O)C2	.	.	-7.8	.
CN(C)c1nc(NCc2ccccc2)nc(SCC(=O)Nc2ccc(Cl)c(Cl)c2)n1	41.1	0.0%	46.5*	-0.8%

Screens as filed in PubChem.
